Measurements: PubChem BioAssay (NCATS)
Records with an inconclusive call do not appear. The source made the active and inactive calls. Unless noted, the call rests on the fitted dose curve; in most records, active means well fitted curve in the direction sought with a large enough effect; inconclusive means small, poorly fitted or top-dose-only effect, or another doubt; inactive means no such curve, though single readings can be large; an effect the other way counts as inactive or inconclusive.

Experiments:
[1] = Cell Viability - HepG2 (AID 433; calls by dose curve;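 further: potency means the concentration at half of the fitted maximal effect; potency for ATP loss meaning cytotoxicity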); details: qHTS
Summary of the method: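 Cytotoxicity is scored as loss of intracellular ATP in HepG2 cells exposed to compounds for 40 h. Concentration-response curves, normalized to DMSO and 100 uM tamoxifen, give AC50 values.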

[2] = Cell Viability - MRC5 (AID 434; calls by dose curve;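 further: potency means the concentration at half of the fitted maximal effect; cells exposed to compound for 40 hours at 37 °C; potency reflects cytotoxicity seen as loss of intracellular ATP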); details: MRC5 lung fibroblast viability, qHTS
Summary of the method: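 ATP luminescence read-out (CellTiter-Glo, 20 min RT) after 40 hr, 37 °C compound exposure of 1500 MRC5 cells/well. Data normalized to DMSO (basal) and 100 uM tamoxifen (100% inhibition); AC50 from standard Hill equation.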

[3] = Cell Viability - HUV-EC-C (AID 542); details: HUV-EC-C endothelial cell viability, qHTS; series mostly up to 92.2 µM; further: on the % scale 0 is the no-effect control and ±100 the full control effect; nearly all actives have a fitted effect of over 35% in size
Summary of the method: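 Concentration-dependent ATP loss in HUV-EC-C cells is the measure. Exposure lasts 40 hr at 37 °C; luminescence follows CellTiter-Glo addition, and Hill fits give AC50.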

[4] = Cellular Toxicity (caspase-3) HepG2 (AID 654); details: HepG2 caspase-3 activation, luminescence, 0% = DMSO only, 100% = tamoxifen; series mostly up to 92.2 µM;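 further: cells exposed to compound for 16 hours before reading; 0% = DMSO alone and 100% = caspase signal from 100 µM tamoxifen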
Summary of the method: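 Concentration-response AC50 values reflect caspase-3/7 induction in HepG2 cells after 16 hours of compound exposure, quantified by luminescence from liberated aminoluciferin and referenced to 100 uM tamoxifen as full stimulation.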

[5] = Cellular Toxicity (caspase-3) Jurkat (AID 655); details: Jurkat caspase-3 activation, luminescence; caspase-3 activation: at 92.2 µM (top of the series), DMSO = 0%, tamoxifen = 100%;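 further: cells exposed to compound for 16 h at 37 °C before reading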
Summary of the method: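 Caspase 3/7 activation is scored as increased luminescence in Jurkat cells cultured with compound for 16 hours in complete medium. AC50 values come from Hill fits of qHTS concentration-response data normalized to DMSO and 100 uM tamoxifen controls.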

[6] = Cellular Toxicity (caspase-3) HUV-EC-C (AID 656); details: HUV-EC-C cells, caspase-3 activation (apoptosis), vehicle = 0, 100 µM tamoxifen = 100%; series mostly up to 92.2 µM
Summary of the method: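 Read-out: luminescence proportional to caspase 3/7 activity, measured 20 min after adding Caspase-Glo 3/7 reagent. Cells (HUV-EC-C) had received compound for 16 hr at 37°C. Increases relative to DMSO and 100 uM tamoxifen gave concentration-response AC50 values.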

[7] = Cellular Toxicity (caspase-3) SHSY5Y (AID 657); details: SH-SY5Y caspase-3 activation, DMSO zero, 10 µM staurosporine = 100%; series mostly up to 91.7 µM
Summary of the method: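 Cells plated and incubated 5 h at 37 °C, dosed over a concentration range, incubated 16 h, then given Caspase-Glo 3/7 reagent for 1 h at room temperature before luminescence reading. Staurosporine (10 uM) defined full stimulation.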

[8] = Cellular Toxicity (caspase-3) BJ (AID 658); details: BJ fibroblasts, luminescence, normalized: DMSO 0%, staurosporine 100%; series mostly up to 91.7 µM
Summary of the method: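 qHTS, BJ fibroblasts, 1000 cells/well; 5 hr preincubation, 16 hr compound, 37 °C; Caspase-Glo 3/7 reagent, 1 hr RT; luminescence. DMSO = 0%, 10 uM staurosporine = 100%. Hill-equation AC50.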

[9] = Cellular Toxicity (caspase-3) MRC-5 (AID 659); details: MRC-5 cells, luminescence, normalized: DMSO 0%, 10 µM staurosporine 100%; series mostly up to 91.7 µM
Summary of the method: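 MRC-5 fibroblasts, 1500/well; 16 h cpd, 37 °C; Caspase-Glo 3/7, 1 h RT; lumi read. Norm: DMSO = 0%, 10 uM staurosporine = 100%. Hill-fit AC50 from qHTS conc-response.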

[10] = Cellular Toxicity (caspase-3) Mesangial (AID 660); details: mesangial cells, normalized: DMSO 0%, 100 µM tamoxifen 100%; series mostly up to 91.7 µM;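 further: cells exposed to compound for 16 h before the caspase read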
Summary of the method: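 AC50 values come from Hill-equation fits of caspase 3/7 activation, measured as Caspase-Glo luminescence in human glomerular mesangial cells exposed to compound for 16 h at 37 °C; 100% set by 100 uM tamoxifen.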

[11] = Cellular Toxicity (caspase-3) SK-N-SH (AID 661); details: SK-N-SH caspase-3 activation, qHTS; series mostly up to 91.7 µM
Summary of the method: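 Apoptosis readout in SK-N-SH neuroblastoma: Caspase-Glo 3/7 luminescence following 16 hr treatment in complete culture medium. Normalization used DMSO and 10 uM staurosporine controls.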

[12] = Cellular Toxicity (caspase-3) H-4-II-E (AID 663); details: H-4-II-E rat hepatoma; Potency: caspase-3 activation; series mostly up to 92.2 µM;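 further: cells exposed to compound for 16 hr before readout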
Summary of the method: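 H-4-II-E rat hepatoma, 1500 cells/well, 5 hr settle at 37 °C; compound 16 hr, 37 °C, complete medium; Caspase-Glo 3/7, 20 min RT; luminescence. DMSO = 0%, 100 uM tamoxifen = 100%; Hill-equation AC50.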

[13] = Cellular Toxicity (caspase-3) N2a (AID 665); details: N2a cells, luminescence, normalized: DMSO 0%, 10 µM staurosporine 100%; series mostly up to 92.2 µM;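 further: compound exposure lasted 16 h at 37 °C before readout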
Summary of the method: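 Concentration-response qHTS: compound-induced caspase-3/7 luminescence in N2a cells (16 h, 37 °C), relative to DMSO and 10 uM staurosporine controls; AC50 obtained using the standard Hill equation.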

[14] = Cellular Toxicity (caspase-3) NIH 3T3 (AID 666); details: NIH 3T3 caspase-3 activation, apoptosis/toxicity; series mostly up to 92.2 µM;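 further: caspase signal read after 16 h compound exposure; 0% = DMSO basal and 100% = 100 µM tamoxifen stimulation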
Summary of the method: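 Activity: caspase-3/7 induction, NIH 3T3 cells, 16 hr treatment at 37°C, luminescent Caspase-Glo detection; AC50 via Hill equation.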

[15] = Cellular Toxicity (caspase-3) Renal Proximal Tubule (AID 667); details: renal proximal tubule cells; series mostly up to 91.7 µM;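 further: cells exposed to compound for 16 hours at 37 °C before detection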
Summary of the method: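 In qHTS format, rat primary proximal tubule cells seeded at 1000 per well are exposed to compounds for 16 hours at 37 °C. An increase in Caspase-Glo 3/7 luminescence indicates caspase activation.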

[16] = molecular target: Cytochrome P450 3A4 (Homo sapiens) (UniProt P08684); test: qHTS Assay for Inhibitors and Substrates of Cytochrome P450 3A4 (AID 884); details: recombinant CYP3A4, Luciferin-PPXE luminescence; series mostly up to 57.1 µM; further: on the % scale 0 is the no-effect control and ±100 the full control effect; nearly all actives have a fitted effect of over 50% in size
Cytochrome P450 3A4 (Homo sapiens), sequence (P08684 whole entry, looked up): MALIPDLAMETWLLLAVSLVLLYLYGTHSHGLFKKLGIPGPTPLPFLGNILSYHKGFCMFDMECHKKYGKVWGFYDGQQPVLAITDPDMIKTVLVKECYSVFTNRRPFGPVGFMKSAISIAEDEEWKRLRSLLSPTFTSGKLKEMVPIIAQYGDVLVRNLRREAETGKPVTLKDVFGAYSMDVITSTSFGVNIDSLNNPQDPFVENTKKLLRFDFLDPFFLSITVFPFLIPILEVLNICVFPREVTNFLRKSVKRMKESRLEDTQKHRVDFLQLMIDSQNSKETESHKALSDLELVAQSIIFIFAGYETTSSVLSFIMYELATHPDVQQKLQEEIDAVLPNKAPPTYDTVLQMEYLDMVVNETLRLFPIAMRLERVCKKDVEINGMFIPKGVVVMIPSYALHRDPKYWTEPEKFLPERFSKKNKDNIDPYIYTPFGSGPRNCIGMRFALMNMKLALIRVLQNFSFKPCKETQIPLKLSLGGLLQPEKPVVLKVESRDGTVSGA
Summary of the method: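 Luminescent readout of luciferin produced by CYP3A4 (20 nM) dealkylation of Luciferin-PPXE, 25 uM (its KM). NADPH-driven reaction ran 60 min at RT after 10 min compound preincubation; data scaled to 57 uM ketoconazole as 100% inhibition.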

[17] = Cell Viability - LYMP2-001 (AID 921); details: LYMP2-001 lymphoblastoid cell viability; series mostly up to 92.2 µM;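 further: 0% = DMSO only and full inhibition = tetraoctylammonium bromide control wells; nearly all actives have a fitted effect of over 70% in size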
Summary of the method: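 qHTS, 1536-well; lymphoblastoid cells, 24 hr compound, 37 C; ATP by CellTiter-Glo, 30 min RT; luminescence; Hill-fit AC50.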

[18] = MultiTox-Fluor Cytotoxicity Assay - LYMP1-001 - Dead Cells (AID 946); details: LYMP1-001 lymphoblastoid cells, dead-cell protease fluorescence; series mostly up to 92.2 µM;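 further: 0% = DMSO and 100% = tetraoctylammonium bromide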
Summary of the method: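 LYMP1-001 lymphoblastoid cells (2500/well) treated 16 h at 37 C. Dead-cell protease cleavage of bis-AAF-R110 read at Ex/Em 485/520. Normalized to DMSO and 15 uM tetraoctylammonium bromide; AC50 from Hill fits.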

[19] = MultiTox-Fluor Cytotoxicity Assay - LYMP1-001 - Live Cells (AID 947); details: LYMP1-001 lymphoblastoid cells, live-cell protease fluorescence viability; series mostly up to 92.2 µM;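 further: 0% = DMSO only and full inhibition = tetraoctylammonium bromide control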
[20] = Cell Viability - LYMP1-002 - Assay at 16 hr (AID 948); details: LYMP1-002 lymphoblastoid cell viability; series mostly up to 92.2 µM;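 further: 0% = DMSO alone and full effect = 92 µM tetraoctylammonium bromide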
Summary of the method: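 Acute cytotoxicity is scored as a concentration-dependent fall in intracellular ATP in a human lymphoblastoid line (LYMP1-002) after 16 hr compound exposure at 37 C, measured by luciferase luminescence.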

[21] = MultiTox-Fluor Cytotoxicity Assay - LYMP1-002 - Live Cells (AID 955); details: LYMP1-002 lymphoblastoid live-cell protease fluorescence viability; series mostly up to 46.1 µM; further: on the % scale 0 is the no-effect control and ±100 the full control effect
Summary of the method: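 In this qHTS viability format, lymphoblastoid cells (LYMP1-002, human) received compound for 16 hr at 37 C. Fluorogenic GF-AFC cleavage by viable cells was detected at 405/510 nm after 1 h at room temperature.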

[22] = MultiTox-Fluor Cytotoxicity Assay - LYMP1-003 - Dead Cells (AID 961); details: LYMP1-003 lymphoblastoid cells, dead-cell protease fluorescence; series mostly up to 92.2 µM;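 further: 0% = DMSO and 100% = tetraoctylammonium bromide; nearly all actives have a fitted effect of over 70% in size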
Summary of the method: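 LYMP1-003 human lymphoblastoid cells (2500/well) exposed to compound 16 h at 37 C in complete medium; dead-cell protease read with bis-AAF-R110 fluorescence (Ex/Em 485/520) after 60 min at room temperature. Normalized to DMSO and 15 uM tetraoctylammonium bromide; AC50 from Hill fit.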

[23] = MultiTox-Fluor Cytotoxicity Assay - LYMP1-003 - Live Cells (AID 962); details: LYMP1-003 lymphoblastoid cells, MultiTox-Fluor live-cell protease fluorescence; series mostly up to 92.2 µM;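 further: 0% = DMSO only and full loss = 92 µM tetraoctylammonium bromide; cytotoxic hits lower the live-cell protease signal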
Summary of the method: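 Human lymphoblastoid line LYMP1-003 in complete culture medium, treated 16 hr with titrated compounds. Viable cells quantified via cell-permeant GF-AFC substrate fluorescence; AC50 derived by Hill fitting.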

[24] = Cell Viability - LYMP1-003 - Assay at 24 hr (AID 963); details: LYMP1-003 lymphoblastoid cell viability; series mostly up to 92.2 µM;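 further: plate controls were DMSO only for no effect and tetraoctylammonium bromide positive control for full effect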
Summary of the method: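 The lymphoblastoid line was treated with titrated compounds for 24 hours, and viable cell number estimated from luciferase-based ATP luminescence.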

[25] = Cell Viability - LYMP1-003 - Assay at 40 hr (AID 964); details: LYMP1-003 lymphoblastoid viability; series mostly up to 92.2 µM; further: on the % scale 0 is the no-effect control and ±100 the full control effect; nearly all actives have a fitted effect of over 60% in size
Summary of the method: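 Acute toxicity is scored as a concentration-dependent loss of intracellular ATP in LYMP1-003 cells (2500/well, complete medium) after 40 hr at 37 C, measured by CellTiter-Glo luminescence; AC50 values derive from standard Hill modelling.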

[26] = Cell Viability - LYMP2-003 (AID 965); details: LYMP2-003 lymphoblastoid cell viability; series mostly up to 92.2 µM;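 further: cells exposed to compounds for 24 h before reading; 0% = DMSO only and full effect = 92 µM tetraoctylammonium bromide; nearly all actives have a fitted effect of over 50% in size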
Summary of the method: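 Acute cytotoxicity is scored as a concentration-dependent drop in intracellular ATP, measured by luciferase luminescence in human lymphoblastoid cells treated for 24 hours at 37 C. AC50 values derive from Hill-equation modelling.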

[27] = Cell Viability - LYMP2-004 (AID 966); details: LYMP2-004 lymphoblastoid cell viability, qHTS; series mostly up to 92.2 µM;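 further: plate controls were DMSO only for no effect and tetraoctylammonium bromide control for full effect; nearly all actives have a fitted effect of over 65% in size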
Summary of the method: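 Viable-cell number estimated from ATP luminescence (CellTiter-Glo) in 2500 human lymphoblastoid cells/well after 24 hr at 37 C with compound. AC50 fitted to the standard Hill equation.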

[28] = Cell Viability - LYMP2-005 (AID 967); details: LYMP2-005 lymphoblastoid cell viability; series mostly up to 92.2 µM;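 further: plate controls were DMSO only for no effect and 92 µM tetraoctylammonium bromide control for full effect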
Summary of the method: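 qHTS viability screen in LYMP2-005 cells: 24 h at 37 C with compound, ATP luminescence via CellTiter-Glo, AC50 from Hill curves.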

[29] = Cell Viability - LYMP2-009 (AID 968); details: LYMP2-009 lymphoblastoid cell viability; series mostly up to 92.2 µM;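 further: 0% = DMSO alone and the full-kill end = tetraoctylammonium bromide at 92 µM; nearly all actives have a fitted effect of over 55% in size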
[30] = Cell Viability - LYMP2-011 (AID 969); details: LYMP2-011 lymphoblastoid cells viability; series mostly up to 92.2 µM;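 further: 0% = DMSO only and full inhibition = 92 µM tetraoctylammonium bromide; nearly all actives have a fitted effect of over 60% in size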
Summary of the method: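 Cells seeded at 2500 per well rest 5 hr before compound addition, then incubate 24 hr at 37 C. CellTiter-Glo reagent is added for 30 min at room temperature before luminescence detection.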

[31] = Cell Viability - LYMP2-013 (AID 970); details: LYMP2-013 lymphoblastoid cells viability; series mostly up to 92.2 µM;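 further: 0% = DMSO only and full inhibition = tetraoctylammonium bromide control; nearly all actives have a fitted effect of over 55% in size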
Summary of the method: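 In complete culture medium, human lymphoblastoid cells were dosed for 24 hr at 37 C, with tetraoctylammonium bromide (6.4pM to 92 uM) as positive control. Viability reflects luciferase-based ATP signal; AC50 derived from concentration-response curves.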

[32] = Cell Viability - LYMP2-015 (AID 971); details: LYMP2-015 lymphoblastoid cell viability; series mostly up to 92.2 µM;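 further: 0% = DMSO only and full effect = 92 µM tetraoctylammonium bromide; nearly all actives have a fitted effect of over 55% in size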
Summary of the method: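 AC50 values reflect Hill-model fits of ATP-based luminescence (CellTiter-Glo) from a human lymphoblastoid line, 2500 cells/well, treated 24 hr at 37 C.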

Clc1ccc(C(c2ccccc2Cl)C(Cl)(Cl)Cl)cc1 (configuration not stated)
inactive: Potency [1] > 92 µM | Potency [2] > 92 µM | Potency [3] | outcome [4] | caspase-3 activation [5] 5.05% | outcome [6] | outcome [7] | outcome [8] | outcome [9] | outcome [10] | Potency [11] | Potency [12] | outcome [13] | Potency [14] | outcome [15] | Potency [16] | Potency [17] | outcome [18] | outcome [19] | outcome [20] | outcome [21] | Potency [22] | outcome [23] | outcome [24] | Potency [25] | Potency [26] | Potency [27] | Potency [28] | Potency [29] | Potency [30] | Potency [31] | Potency [32]
